In PubChem BioAssay (NCI) one finds growth data, which are given here for 13 compounds.

Among the test systems are SK-MEL-2 melanoma; EKVX NSCLC; SN12C renal; UO-31 renal; TK-10 renal; ACHN renal; CAKI-1 renal; A498 renal; MOLT-4 leukemia; CCRF-CEM leukemia.
Holding throughout (test): NCI-60 one-dose screen, 48 h (100 = growth as untreated, 0 = no growth, -100 = all killed)
Settings in all cases: 10 µM

This is part of a sample that, as a whole, favours compounds with a hit. Of some 83,000 tested, about 20% had one in any assay.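 Testing used 96-well plates and a 48-hour single-concentration exposure. Example: -40 means 40% of the starting cells died.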 Unmarked numbers belong to inactive results. Activity calls are given as the source filed them. The calls were made as follows: active = growth percent below 10; inactive = the rest.

Regarding `COc1ccc(-c2csc(NC(=O)c3ccc(Cc4n[nH]c(=O)c5cccnc45)cc3)n2)cc1`, the growth in the test with SK-MEL-2 melanoma is 110%; with EKVX NSCLC it was 66.6%; with SN12C renal, 89.1%; with UO-31 renal, 51.9%; in the test on TK-10 renal it was 115%; with ACHN renal it was 88.2%. Also, the growth was 84.5% in the test with CAKI-1 renal, 95.8% in the test with A498 renal and 97.2% with MOLT-4 leukemia.

For `C#CCOc1c(OC)cc(C(=O)/C(C)=C/c2cccc(N=[N+]=[N-])c2)cc1OC`, the growth in the test with SK-MEL-2 melanoma is 27.5%; with EKVX NSCLC, 46%; in the test on SN12C renal, 41.8%; in the test on UO-31 renal, 50.9%; in the test with TK-10 renal, 60.8%; in the test on ACHN renal, 32.4%. Also, the values for the growth in the test on CAKI-1 renal, with A498 renal and with MOLT-4 leukemia were 42.9%, 23.4% and 21.8%, respectively.

As to `CC(=O)C1N=NCC1c1ccccc1` (stereo unspecified), the growth in the test on SK-MEL-2 melanoma is 97.3%; in the test with EKVX NSCLC it was 101%; in the test with SN12C renal, 88.7%; with UO-31 renal it was 92.3%; in the test with TK-10 renal, 96.1%; in the test on ACHN renal it was 95.8%. Besides, the figures for the growth in the test on CAKI-1 renal, in the test with CCRF-CEM leukemia and in the test on MOLT-4 leukemia were 95.4%, 104% and 96.7%, respectively.

Take `NS(=O)(=O)Oc1ccc(-c2ccc3sccc3c2)cc1`: the growth in the test on SK-MEL-2 melanoma was 105%; in the test on EKVX NSCLC, 13.3%; in the test with SN12C renal it was 94.3%; in the test on UO-31 renal, 82.1%; with TK-10 renal it was 94%; in the test on ACHN renal it was 94.1%. The results for the growth with CAKI-1 renal, in the test on A498 renal and with MOLT-4 leukemia were 83.6%, 99.8% and 97.4%, respectively.

Regarding `C=CCN(CC=C)C(=O)[C@H](CC)[C@@H]1CC[C@@H](C)[C@@H]([C@H](C)[C@@H](O)[C@@H](C)C(=O)[C@H](CC)C2O[C@]3(C=C[C@@H](O)[C@]4(CC[C@@](C)([C@H]5CC[C@](O)(CC)[C@H](C)O5)O4)O3)[C@H](C)C[C@@H]2C)O1` (stereo partly specified), the growth in the test on SK-MEL-2 melanoma is -7.12% (active); with EKVX NSCLC it was -5.86% (active); in the test with SN12C renal, 6.36% (active); in the test on UO-31 renal, -12.6% (active); in the test with TK-10 renal, 16.2%; in the test on ACHN renal, 5.93% (active). Moreover, the growth in the test on CAKI-1 renal is 1.41% (active); in the test with A498 renal, -2.03% (active); in the test on MOLT-4 leukemia, 19.4%.

`O=C(O)c1cc([N+](=O)[O-])ccc1Oc1ccccc1`: the growth is 103% in the test on SK-MEL-2 melanoma; 97.9% in the test on EKVX NSCLC; 95.3% in the test on SN12C renal; 83.5% in the test on UO-31 renal; 88.5% with TK-10 renal; 101% with ACHN renal. The growth in the test on CAKI-1 renal and in the test with CCRF-CEM leukemia was 101% throughout.

Take `COc1ccc(-c2cc(-c3ccccc3)nc(SCCCCCCC(=O)NO)n2)cc1`: the growth in the test with SK-MEL-2 melanoma was 78%; in the test with EKVX NSCLC, 74.2%; with SN12C renal, 79.6%; in the test on UO-31 renal, 34.3%; with TK-10 renal, 45.9%; in the test with ACHN renal it was 45.4%. The growth in the test with CAKI-1 renal was 39.6%; in the test with A498 renal, 48.7%; with MOLT-4 leukemia, 14.4%.

In the case of `CNC(=O)c1cn2c3c(c(N4CCN(C)CC4)c(F)cc3c1=O)OC[C@@H]2C`, the growth is 95.4% with SK-MEL-2 melanoma; 93.5% in the test on EKVX NSCLC; 104% with SN12C renal; 92.3% in the test with UO-31 renal; 90.6% in the test with TK-10 renal; 111% in the test on ACHN renal. Further, the growth is 94.7% in the test on CAKI-1 renal, 92.8% in the test on A498 renal and 101% with MOLT-4 leukemia.

Take `COc1ccc(NC(=O)C2CC3C=CC2C3)c([N+](=O)[O-])c1` (stereo unspecified): the growth in the test on SK-MEL-2 melanoma is 104%; with EKVX NSCLC, 101%; in the test with SN12C renal it was 91.6%; with UO-31 renal, 92.4%; in the test with TK-10 renal, 109%; with ACHN renal, 98.4%. The growth with CAKI-1 renal was 92.6%; in the test on A498 renal, 103%; in the test on MOLT-4 leukemia it was 86.8%.

In the case of `O=C(CN1CCN(C(=O)c2ccccc2)CC1)Nc1ccccc1SCc1ccccc1`, the growth with SK-MEL-2 melanoma is 66.8%; with EKVX NSCLC, 72.3%; in the test with SN12C renal, 77.9%; in the test with UO-31 renal it was 52.2%; in the test with TK-10 renal, 82.2%; in the test with ACHN renal, 80.8%. Besides, the growth is 71.8% with CAKI-1 renal, 86.6% with A498 renal and 74.1% with MOLT-4 leukemia.

As for `COc1cc(/C=C/c2cc(/C=C/c3ccc(O)c(OC)c3)[nH]c(=O)n2)ccc1O`, the growth with SK-MEL-2 melanoma is 81.1%; in the test with EKVX NSCLC it was 71.6%; in the test on SN12C renal, 62.3%; in the test on UO-31 renal it was 54.2%; with TK-10 renal, 103%; in the test with ACHN renal it was 89.4%. Besides, the growth is 88.6% with CAKI-1 renal, 16.7% in the test on CCRF-CEM leukemia and 36.3% in the test with MOLT-4 leukemia.

Consider `O=[N+]([O-])c1ccc2ncccc2c1Cl`, for which the growth was 77.4% with SK-MEL-2 melanoma; 119% in the test with EKVX NSCLC; 45.6% with SN12C renal; 30.2% in the test with UO-31 renal; 66.7% in the test on TK-10 renal; 56.2% in the test on ACHN renal. For the same compound, the growth in the test on CAKI-1 renal was 32%; with A498 renal it was 100%; in the test with MOLT-4 leukemia it was 30%.

Take `COc1cc(NC(=O)C2=C(N3CCOCC3)/C(=C/c3ccc(Cl)cc3)CC2)cc(OC)c1OC`: the growth with SK-MEL-2 melanoma is 85.4%; in the test on EKVX NSCLC, 93.4%; in the test with SN12C renal it was 83.4%; in the test with UO-31 renal it was 72.8%; in the test with TK-10 renal, 121%; in the test with ACHN renal, 93.5%. Besides, the growth in the test with CAKI-1 renal was 84.6%; in the test with CCRF-CEM leukemia, 39.8%; in the test with MOLT-4 leukemia, 49.3%.
